Screening data from PubChem.
PLCg1 inh = blocks human PLC-gamma1 enzyme activity; P19174; purified PLC-gamma1, fluorogenic substrate, fluorescence; inhibition, % at 12.2 µM; 370,000 compounds, 0.84% hits; in the data active = inhibition above about 9.5%
KLK7 zymogen act = activators of human kallikrein-7 zymogen | purified proKLK7, EDANS-DABCYL substrate fluorescence; 100% is mature enzyme control, 0% vehicle | activation, % at 7 µM | 370,000 compounds, 0.9% hits | AID 652039;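 active = activation above the mean of all tested compounds plus 3 SD, computed per campaign excluding outliers beyond control limits, cut at about 13% in these data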
Target sequence (P49862 whole entry, looked up): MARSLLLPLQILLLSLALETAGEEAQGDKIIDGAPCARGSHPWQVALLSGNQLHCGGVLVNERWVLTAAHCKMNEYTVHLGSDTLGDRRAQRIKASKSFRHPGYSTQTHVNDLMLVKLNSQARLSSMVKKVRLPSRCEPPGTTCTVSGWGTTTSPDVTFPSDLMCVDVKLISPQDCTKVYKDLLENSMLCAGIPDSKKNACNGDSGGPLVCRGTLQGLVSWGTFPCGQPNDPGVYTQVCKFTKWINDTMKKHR
PLC-beta3 inh = blocks human PLC-beta3 enzyme activity; Q01970; Purified PLC-beta3, fluorogenic substrate, fluorescence; inhibition, % at 12.2 µM; 370,000 compounds, 0.18% hits; in the data active = inhibition above about 11%;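 note: 0% = median of compound wells on plate and 100% = full blocker control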
ADAM17 inh = inhibitors of human ADAM17 | recombinant ADAM17, EDANS/DABCYL FRET peptide cleavage | 370,000 compounds, 0.83% hits | inhibition, % at 6.95 µM;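 active = inhibition above the mean of compounds lying between control limits plus 3 SD, set per campaign, cut at about 8.5% in these data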;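 note: 0% = DMSO-only wells as the low control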
ADAM10 inh = ADAM10 inhibition, QFRET primary screen; O14672; recombinant ADAM10, EDANS/DABCYL FRET peptide cleavage, 3 h; inhibition, % at 7 µM; 370,000 compounds, 0.62% hits; AID 720582;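 active = inhibition above a per-campaign cutoff equal to the mean of compounds falling between control-based bounds plus 3 SD, cut at about 20% in these data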;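 note: 0% = DMSO wells while the 100% control is not disclosed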
ADAM10 confirm = human ADAM10 inhibition, confirmation. ADAM10 QFRET peptide cleavage, EDANS fluorescence. inhibition, % at 6.95 µM. 2,100 compounds, 1% hits. shares compounds with ADAM10 inh;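 active = inhibition above about 20% chosen separately for each screening run, limit read from the data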;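 note: 0% = DMSO wells and 100% = marimastat wells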
ADAM17 ctr = inhibits human ADAM17 in ADAM10 exosite counter-screen; shares compounds with ADAM10 inh; ADAM17 QFRET peptide cleavage, EDANS fluorescence; inhibition, % at 6.95 µM; 2,100 compounds, 0.5% hits; AID 743214;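 active = mean triplicate inhibition above the solvent-only control wells' mean plus 3 SD, cut at about 12% in these data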;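 note: 0% = DMSO wells and 100% = marimastat wells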
ADAM10 counter = ADAM10 inhibition, counter-screen for ADAM17 exosite hits | shares compounds with ADAM17 inh | recombinant ADAM10, EDANS/DABCYL FRET peptide cleavage, 3 h | inhibition, % at 6.95 µM | 2,900 compounds, 47% hits | AID 743256;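 active = mean inhibition over the triplicate runs exceeds the activity threshold set in the earlier primary screen, cut at about 20% in these data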;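 note: 0% = DMSO wells and 100% = marimastat wells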
ADAM17 confirm = human ADAM17 inhibition, confirmation | recombinant ADAM17, EDANS/DABCYL QFRET peptide cleavage | inhibition, % at 6.95 µM | AID 743257 | 2,900 compounds, 65% hits | shares compounds with ADAM17 inh;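 active = mean inhibition across replicates above the hit cutoff set in the primary screen, cut at about 8.5% in these data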;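 note: 0% = DMSO wells and 100% = marimastat wells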
Active calls of the source: *; nt = no result given. Most compounds without a hit are left out; they make up all but 2.9% or so of the library.

SMILES	PLCg1 inh	KLK7 zymogen act	PLC-beta3 inh	ADAM17 inh	ADAM10 inh	ADAM10 confirm	ADAM17 ctr	ADAM10 counter	ADAM17 confirm
CC(C)(C)OC(=O)[C@H](Cc1ccccc1)NC(=O)c1nc[nH]c1C(=O)NCc1ccccc1	1	0	5	12*	25*	8	2	31*	17*
CCC(=O)N1CC2(CC(c3cccc(NC(=O)CC(c4ccccc4)c4ccccc4)c3)=NO2)C[C@H]1C(N)=O (stereo partly drawn)	1	0	-1	4	7	nt	nt	nt	nt
CC(=O)n1cc([C@@H]2C=C(C(=O)Nc3ccccc3)O[C@H](OCc3ccc(CO)cc3)C2)c2ccccc21	-10	0	-7	8.9*	31*	7	3	13	14*
COc1ccc(N2CCC(CNC(=S)Nc3cccc(OC)c3)C2)cc1 (stereo not drawn)	-7	0	-7	8.8*	20*	3	1	11	11*
COc1cc(/C=C2/SC(=S)N(Cc3ccccc3)C2=O)ccc1O	-32	0	-52	12*	23*	7	2	38*	22*
COc1ccc(N(CC(=O)Nc2ccc(F)cc2)S(=O)(=O)c2ccccc2[N+](=O)[O-])c(OC)c1	9	1	2	11*	25*	2	1	32*	14*
C[C@@H](NC(=O)c1nc[nH]c1C(=O)N[C@@H](CCCCNC(=O)OC(C)(C)C)C(=O)OC(C)(C)C)c1ccccc1	8	0	10	22*	43*	-1	0	37*	16*
Cc1cc2oc(=O)cc(CN3CCOCC3)c2cc1C(C)C	-7	-1	-2	-3	-10	nt	nt	nt	nt
CN1CCS/C1=C\C=C1/SC(=S)N(CC(=O)O)C1=O	-12	0	-17	10*	25*	2	0	17	11*
COc1ccccc1N1CCN(N=Cc2ccccc2Br)CC1	5	0	3	-4	-12	nt	nt	nt	nt
O=C(Nc1ccccc1)Nc1cc(OCC(F)(F)F)cc(OCC(F)(F)F)c1	0	0	1	15*	31*	9	2	28*	17*
Cc1ccc(S(=O)(=O)Nc2ccc(C(OC(=O)c3ccccc3[N+](=O)[O-])(C(F)(F)F)C(F)(F)F)cc2)cc1	3	0	8	10*	22*	4	2	47*	27*
Cc1cc(NC(=O)COC(=O)[C@@H](NS(=O)(=O)c2ccccc2)C(C)C)no1	-1	0	2	-1	-9	nt	nt	nt	nt
COc1ccc(/C=N/NC(=O)c2ccn[nH]2)cc1CSc1ccccn1	1	0	-6	-2	6	nt	nt	nt	nt
CC(Nc1nc(-c2ccc(F)cc2)cs1)c1nc2cc(Cl)c(N3CCCCC3)cc2n1CCOCCO (stereo not drawn)	-10	1	-15	8	15	nt	nt	nt	nt
COC(=O)CN(Cc1cn(Cc2ccccc2)nn1)S(=O)(=O)c1ccccc1Br	2	1	7	3	5	nt	nt	nt	nt
O=C(COCC(=O)Nc1cccc(C(F)(F)F)c1)Nc1cccc(C(F)(F)F)c1	0	0	4	15*	35*	0	0	42*	17*
COc1cccc(CNS(=O)(=O)c2ccc3c(c2)NC(=O)CS3)c1	1	0	-6	-2	-2	nt	nt	nt	nt
COC(=O)[C@@H](NC(=O)/C=C/c1ccc(OC)cc1)C(C)C	0	-1	0	-1	-8	nt	nt	nt	nt
COc1ccccc1OC(C)C(=O)Nc1nc(-c2ccc(S(=O)(=O)N3CCOCC3)cc2)cs1 (stereo not drawn)	-16	0	-21	7	21*	9	3	nt	nt
O=C(O)C1CCN(C(=O)CSc2nnc3ccccn23)CC1	-2	0	-9	-5	-23	nt	nt	nt	nt
